# Compound activity from PubChem.
# Only a sample is shown.
# aSyn UTR act = Activators via SNCA 5'UTR binding, MLPCN | alpha-synuclein 5'UTR reporter, activators screen | hit rate 7.1% among 300,000 | AID 1814 | activity score, % (tested at 7.5 µM), hits read low; in the data active = activity score below about -60%
# * = called active by the depositor.
SMILES,aSyn UTR act
CCOc1ccccc1NC(=O)Nc1ccc(Cl)cc1,-78*
CCCSc1nsc(NC(=O)CCC)n1,-142*
CO/N=C/c1ccc(Oc2ccc(C)cc2)nc1,-77*
O=C(/C=C/c1ccc(Cl)c(Cl)c1)N1CCc2ccccc21,-241*
CCCN(C(=O)c1cccs1)c1nnc(-c2ccncc2)s1,-100*
Cc1cccn2c(CN(C)CCC3CCCCO3)c(C(=O)N3CCCCC3)nc12 (stereo unspecified),-69*
Cc1ccc(NC(=O)c2nsc(Cl)c2Cl)cc1,-113*
CN(C(=O)COC(=O)c1c2c(nc3ccccc13)/C(=C/c1cccc([N+](=O)[O-])c1)CCC2)C1CCS(=O)(=O)C1 (stereo unspecified),72
COc1ccccc1C(=O)NC(=S)Nc1ccc(N2CCCC2)cc1,-83*
Cc1[nH]n(-c2nc(-c3ccc(Cl)cc3)cs2)c(=O)c1N=Nc1ccc(O)cc1,-118*
CCOC(=O)C1(CCOC)CCN(Cc2nc(C(C)C)cs2)CC1,-67*
CCC(C)NC(=O)c1cc(Sc2nnc(C)s2)nc2ccccc12 (stereo unspecified),-67*
CC(=O)c1ccc(OCc2cc(C(=O)N3CCCCC3c3cccnc3)no2)cc1 (stereo unspecified),-83*
CCOc1ccc(NC(=O)c2csc3c2CCCC3)cc1,-204*
COc1ccc2c(c1)CC/C(=C/c1ccccn1)C2=O,-81*
N#CCc1ccc(C(=O)c2ccccc2)s1,-70*
COC(=O)c1sccc1NC(=O)COc1ccc(F)cc1Cl,-99*
CN1CCCN(C(=O)/C=C/c2ccc(Cl)cc2Cl)CC1,-62*
O=C(O)c1ccc(-c2noc(-c3ccccc3Cl)n2)cc1,-97*
Clc1ccccc1OCc1nc(-c2ccc(Br)o2)no1,-83*
CCc1ccc(C(=O)NC(=S)Nc2ccc3c(c2)OCCO3)cc1,-128*
COc1ccc(-c2cc(-c3ccccc3O)[nH]n2)cc1OC,-154*
C=CCn1c(SCC(=O)Nc2ccc(-c3nc4ccc(C)cc4s3)cc2)nnc1-c1ccncc1,-99*
COCCN(C(=O)COC(=O)/C=C/c1ccccc1Cl)c1c(N)n(Cc2ccccc2)c(=O)[nH]c1=O,-92*
CN(C(=O)COC(=O)c1ccc(Cl)cc1N)C1CCCCC1,-82*
SMILES,aSyn UTR act
CCCCOc1ccc(C(=S)N2CCC(C(N)=O)CC2)cc1,-86*
Cc1cccc(NC(=O)c2ccc(NCC3CCCO3)c([N+](=O)[O-])c2)n1 (stereo unspecified),-121*
C=CCn1c(C)cc(C(=O)CSc2nc3ccccc3[nH]2)c1C,59
CC(C)(C)c1ccc(C(=O)N2CCCCCC2=O)cc1,91
CCOc1cccc(-c2csc(C3COc4ccccc4O3)n2)c1 (stereo unspecified),-106*
Cc1ccc(NC2=C(N3CCOCC3)C(=O)c3ccccc3C2=O)cc1,-84*
Cc1nc(NC(=O)CCl)sc1C(=O)N(C)C,-70*
CC(C)n1c(/C=C/[C@@H](O)C[C@@H](O)CC(=O)O)c(-c2ccc(F)cc2)c2ccccc21,64
COc1ccc2oc(=N)c(C(=O)Nc3ccccc3Cl)cc2c1,-209*
COc1ccc(C(=O)/C=C/C(=O)N(CC(=O)NC2CCCCC2)CC2CCCO2)c(O)c1 (stereo unspecified),73
Cc1cccnc1NC(=O)COc1ccc2c(c1)CCC2,-94*
Cc1sc(NC(=O)c2oc3ccccc3c2C)c(C#N)c1C,-107*
Cc1ccc(O)c(C(=O)/C=C/c2ccc3c(c2)OCCCO3)c1,-188*
O=C(O)c1cc(N/N=C/c2ccc3c(c2)OCO3)ccc1Cl,-73*
O=C(Nc1cccc(O)c1)c1ccc(NC(=O)c2cccs2)cc1,-68*
CN1CCN(CCCOc2ccc(-c3ccccc3)cc2)CC1,-63*
O=C(c1ccc(-n2cccn2)cc1)N1CCc2ccccc2C1,-63*
Cc1oc(-c2ccccc2)nc1C(=O)Nc1nccs1,-117*
CCn1c(C)nc2cc(C(=O)N/N=C(\C)c3ccc(OC)cc3O)ccc21,84
Cc1sc2ncnc(SCC(=O)c3cccs3)c2c1C,-73*
Clc1ccc(-c2noc(CN3CCCC3)n2)cc1,-86*
O=C(N/N=C/c1cccc(OCc2ccccc2)c1)c1cccs1,-72*
CCOC(=O)C1CCN(C(=O)/C=C/c2ccc3c(c2)OCO3)CC1,-74*
CN(C)S(=O)(=O)c1cccc(-c2nnc(-c3ccccc3)o2)c1,-113*
Cc1c(C=O)c2cc(OCc3ccccc3)ccc2n1C,-76*
SMILES,aSyn UTR act
Cc1ccc(/C=N/Nc2ncc(Cl)cc2Cl)s1,-148*
COc1ccc(-c2noc(-c3ccoc3C)n2)cc1OC,-132*
Cc1ccc(C(=O)NCCc2nnc(SCC(=O)Nc3nc(-c4ccccc4)cs3)n2C)cc1,-65*
O=C(Oc1oc(-c2ccco2)nc1C=Nc1ccc(Cl)cc1)c1ccco1,-170*
Cc1ccccc1-c1noc(-c2ccc(O)cc2)n1,-226*
Cc1ccc(C(=O)Nc2nc3ccccc3[nH]2)cc1,68
O=C(Nc1ccc(Cl)cc1)ON=C1CCCC1,-75*
Cc1ccc(-c2csc(NC(=O)COC(=O)c3cccc(S(=O)(=O)N4CCOCC4)c3)n2)cc1,-93*
COc1ccc(C(=O)/C=C/c2cccs2)c(OC(=O)c2cccc([N+](=O)[O-])c2)c1,-366*
O=C(Nc1ccccc1)Nc1scc2c1c(=O)oc1ccccc12,-123*
CCNC(=O)c1sc(-c2ccccc2)nc1C,-66*
O=C(NCc1ccco1)C(=O)NCc1ccccc1Cl,-71*
CCCC(=O)NC(=S)Nc1nc(-c2ccc(OC)cc2)cs1,-65*
CC1=C(CC(=O)c2ccccc2)C(=O)c2ccccc2C1=O,-79*
Cn1cc(Cl)c(/C(N)=N/OC(=O)c2ccccc2C(F)(F)F)n1,-98*
O=C(Nc1ccc(Cl)cc1)c1ccc2nsnc2c1,-202*
Cc1ccc2nc(-c3ccc4c(c3)OCCO4)cn2c1,110
c1ccc(CN2CCC(Nc3nc(-c4cccs4)nc4ccccc34)CC2)cc1,62
CCC1=Nc2cc(C(=O)NCC3CCCO3)ccc2Sc2ccc(Cl)cc21 (stereo unspecified),-74*
N/C(=N\OC(=O)c1ccco1)c1cccc([N+](=O)[O-])c1,-210*
Cc1ccc(Cn2ccc(-c3cnc(-c4ccccc4)s3)n2)cc1,-128*
N#C/C(=C\Nc1ccccc1O)c1nc2ccccc2o1,-112*
CCOC(=O)c1sc(-c2ccc(F)cc2)cc1N,-142*
c1ccc(CSc2nnc(-c3ccco3)o2)cc1,-97*
O=C(NCCc1ccc(F)cc1)c1cccs1,-139*
SMILES,aSyn UTR act
O=C(Cc1cccs1)Nc1ccc(N2CCOCC2)cc1,-97*
Cc1cc(C)nc(N/N=C/c2ccccc2OCc2ccc(Cl)cc2)n1,-80*
O=C(Nc1ccc2c(c1)OCO2)c1cccs1,-176*
CN(C)C(CNC(=O)c1cc2ccccc2oc1=O)c1ccccc1 (stereo unspecified),-162*
N#Cc1nc(-c2cccc3ccccc23)oc1NCCN1CCCCC1,-63*
CC1CCN(c2ncnc3c2cnn3-c2ccccc2)CC1,-119*
CCC(=O)c1ccc(OCc2ccc(C#N)cc2)cc1,-112*
CN(C)/C=N/c1nc(-c2ccc3ccccc3c2)cs1,-145*
O=C(Nc1ccc2nc(-c3ccccc3)oc2c1)c1ccco1,-227*
CC1=CC(=C2C(=O)c3ccccc3C2=O)C=C(C)N1Cc1ccco1,-217*
Cc1nn(-c2ccc(N3CCCCC3)nn2)c(C)c1CCC(=O)Nc1cccc(F)c1,-120*
N/C(=N\OC(=O)c1cccc([N+](=O)[O-])c1)c1cccnc1,-189*
NC(=O)CN1C(=O)C(O)(CC(=O)/C=C\c2ccc3c(c2)OCO3)c2ccccc21 (stereo unspecified),-70*
Clc1ccc(Cc2noc(-c3cccs3)n2)cc1,-132*
Cc1ncc(CO)c(/C=N/N=C/c2ccccc2O)c1O,-89*
